Assay results: PubChem BioAssay (NCATS)
Records with an inconclusive call do not appear. The source made the active and inactive calls. Calls come from the whole dose curve; as a rule, active = well fitted inhibition curve with a large enough effect; inconclusive = small, poorly fitted or top-dose-only effect; inactive = flat fitted curve, though single readings scatter.

How the values were obtained:
CRL-7250 = normal cell line; assay: Cytotoxic Profiling of Annotated Libraries Using Quantitative High-Throughput Screening (AID 1296008); conditions: Five cell lines viability, CellTiter-Glo ATP luminescence, 48-72 h; max response: active compounds read low; for max response: % is set by controls: 0 for no effect and ±100 for the full control effect
Summary of the method: (§1)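 Compounds were pin-transferred onto cells and incubated 48 or 72 hr at 37 degree Celsius, 95% humidity. CellTiter-Glo was added, plates sat 10 min at room temperature, then ATP-coupled luminescence was imaged as the viability read-out.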

HEK293 = assay: as above; conditions: Five cell lines viability, CellTiter-Glo ATP luminescence, 48-72 h; max response: active compounds read low
Summary of the method: as §1

HaCat [1] = assay: as above; conditions: Five cell lines viability, CellTiter-Glo ATP luminescence, 48-72 h; max response: active compounds read low
Summary of the method: as §1

KB-3-1 = assay: as above; conditions: Five cell lines viability, CellTiter-Glo ATP luminescence, 48-72 h; max response: active compounds read low
Summary of the method: as §1

NIH3T3 = assay: as above; conditions: Five cell lines viability, CellTiter-Glo ATP luminescence, 48-72 h; max response: active compounds read low
Summary of the method: as §1

HACAT [2] = assay: qHTS assay to identify novel small-molecules to repurpose for Merkel cell carcinoma treatment (AID 1296009); conditions: MCC and control cell lines, CellTiter-Glo viability, 72 h; at 44.8 µM (top of the series) unless noted
Summary of the method: (§2)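 Cells exposed to NPC (8-point) and MIPE (11-point) compound dilutions for 72 hr at 37 degree celsius; viability read by CellTiter-Glo luminescence, normalized to no-cell and DMSO in-plate controls.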

HEK293T = assay: as above; conditions: MCC and control cell lines, CellTiter-Glo viability, 72 h; series mostly up to 44.8 µM
Summary of the method: as §2
Note: nearly all actives have a fitted effect of over 60% in size.

NC(Cc1c[nH]c2ccccc12)C(=O)NC(CCC(=O)O)C(=O)O (stereo not drawn)
inactive: outcome (CRL-7250) | outcome (HEK293) | outcome (HaCat [1]) | max response (KB-3-1) 5.6% | max response (NIH3T3) 1.77% | outcome (HACAT [2]) | Potency (HEK293T)

C=C(C(=O)O)[C@@H]1CC=C2CCC[C@H](C)[C@@]2(C)C1
inactive: max response (CRL-7250) -11.2% | outcome (HEK293) | outcome (HaCat [1]) | max response (KB-3-1) 4.53% | outcome (NIH3T3) | outcome (HACAT [2]) | Potency (HEK293T)

O=C(O[C@@H]1O[C@H](CO)[C@@H](O)[C@H](O)[C@H]1O)c1c(O)cc(O)cc1/C=C/c1ccccc1
inactive: max response (CRL-7250) 2.06% | outcome (HEK293) | outcome (HaCat [1]) | outcome (KB-3-1) | max response (NIH3T3) 3.61% | outcome (HACAT [2]) inactive [at 17.4 µM] | Potency (HEK293T)

CO[C@H]1C=C2C(CC[C@H](O[C@@H]3O[C@H](CO)[C@@H](O)[C@@H](O)[C@H]3O)C2(C)C)[C@]2(C)CC[C@]3(C)C([C@H](C)C(O)C(C=C(C)C)O[C@@H]4O[C@H](CO)[C@@H](O)[C@@H](O)[C@H]4O)CC[C@@]3(C)C12 (stereo partly drawn)
inactive: max response (CRL-7250) -4.36% | outcome (HEK293) | outcome (HaCat [1]) | max response (KB-3-1) 6.33% | max response (NIH3T3) 3.68% | outcome (HACAT [2]) inactive [at 9.27 µM] | outcome (HEK293T) inactive [at 9.27 µM]

CC(=O)OC[C@@]12[C@H](O)C[C@@H](C)[C@]3(C[C@@H](c4ccoc4)OC3=O)[C@H]1C[C@H](O)C[C@]21CO1
inactive: outcome (CRL-7250) | outcome (HEK293) | outcome (HaCat [1]) | outcome (KB-3-1) | outcome (NIH3T3) | outcome (HACAT [2]) inactive [at 17.4 µM] | Potency (HEK293T)

CC1=CC[C@]2(C(=O)O[C@@H]3O[C@H](CO[C@@H]4O[C@H](CO)[C@@H](O[C@@H]5O[C@@H](C)[C@H](O)[C@@H](O)[C@H]5O)[C@H](O)[C@H]4O)[C@@H](O)[C@H](O)[C@H]3O)CC[C@]3(C)C(CCC4[C@@]5(C)C[C@@H](O)[C@H](O)[C@@](C)(CO)C5CC[C@]43C)C2C1C (stereo partly drawn)
inactive: max response (CRL-7250) -9.97% | outcome (HEK293) | outcome (HaCat [1]) | max response (KB-3-1) 0.857% | outcome (NIH3T3) | outcome (HACAT [2]) inactive [at 9.27 µM] | outcome (HEK293T) inactive [at 9.27 µM]

CC(=O)O[C@@H]1[C@H](O[C@@H]2O[C@H](CO)[C@@H](O)[C@H](O)[C@H]2O)[C@@H](O[C@@H]2O[C@@H](C)[C@H](O)[C@@H](O[C@@H]3O[C@H](CO)[C@@H](O)[C@H](O)[C@H]3O)[C@H]2O)[C@H](OC(=O)C23CCC4(C)C(=CCC5C6(C)CC(O)C(O[C@@H]7O[C@H](C(=O)O)[C@@H](O)[C@H](O)[C@H]7O)C(C)(C(=O)O)C6CCC54C)C2CC(C)(C)CC3O)O[C@@H]1C (stereo partly drawn)
inactive: max response (CRL-7250) -7.88% | outcome (HEK293) | outcome (HaCat [1]) | outcome (KB-3-1) | outcome (NIH3T3) | outcome (HACAT [2]) inactive [at 9.27 µM] | outcome (HEK293T) inactive [at 9.27 µM]

CC(C)CC(=O)n1cc(C(N)=O)c(=O)cc1C(O)c1ccccc1 (stereo not drawn)
inactive: outcome (CRL-7250) | outcome (HEK293) | outcome (HaCat [1]) | outcome (KB-3-1) | max response (NIH3T3) 0.668% | outcome (HACAT [2]) | Potency (HEK293T)

COc1cc(NC(=O)c2ccccn2)ccc1Cl
inactive: max response (CRL-7250) 4.88% | outcome (HEK293) | outcome (HaCat [1]) | max response (KB-3-1) -6.58% | outcome (NIH3T3) | outcome (HACAT [2]) | Potency (HEK293T)

O=C1N(CC2CCCCN2)CCN1c1ccccc1 (stereo not drawn)
inactive: max response (CRL-7250) -3.2% | outcome (HEK293) | outcome (HaCat [1]) inactive; activator | outcome (KB-3-1) | outcome (NIH3T3) | outcome (HACAT [2]) inactive; activator | Potency (HEK293T)

Clc1ccc2c(c1)C1=NCCN1c1c(-c3noc(C4CC4)n3)ncn1-2
inactive: outcome (CRL-7250) | outcome (HEK293) | outcome (HaCat [1]) | outcome (KB-3-1) | outcome (NIH3T3) | outcome (HACAT [2]) | Potency (HEK293T)

C=C1CC/C=C(/CO)C(=O)C[C@@H]2[C@@H]1CC2(C)C
inactive: outcome (CRL-7250) | outcome (HEK293) | outcome (HaCat [1]) | max response (KB-3-1) 2.82% | max response (NIH3T3) 0.52% | outcome (HACAT [2]) | Potency (HEK293T)

CC(O)C(O)/C=C/C=C/C(=O)O[C@@H]1C=C2COC(=O)[C@]2(O)[C@@]2(C)CCCC(C)(C)C12 (stereo partly drawn)
inactive: max response (CRL-7250) 3.05% | outcome (HEK293) | outcome (HaCat [1]) | max response (KB-3-1) 8.55% | outcome (NIH3T3) | outcome (HACAT [2]) inactive [at 17.4 µM] | Potency (HEK293T)

CC(=O)OC[C@@]12[C@H](O)C[C@]3(C)C(=CCC4[C@@]5(C)CC[C@H](O[C@@H]6O[C@H](C(=O)O)[C@@H](O[C@@H]7O[C@H](CO)[C@@H](O)[C@H](O)[C@H]7O)[C@H](O)[C@H]6O[C@@H]6O[C@H](CO)[C@@H](O)[C@H](O)[C@H]6O)[C@](C)(CO)C5CC[C@]43C)[C@@H]1CC(C)(C)[C@@H](OC(C)=O)[C@@H]2O (stereo partly drawn)
inactive: outcome (CRL-7250) | outcome (HEK293) | outcome (HaCat [1]) | max response (KB-3-1) 6.14% | max response (NIH3T3) 0.485% | outcome (HACAT [2]) inactive [at 9.27 µM] | outcome (HEK293T) inactive [at 9.27 µM]

C/C=C/C1=CC2=CC(=O)C(C)(O)C(OC(=O)c3c(C)cc(O)cc3O)C2CO1 (stereo not drawn)
inactive: max response (CRL-7250) 1.95% | outcome (HEK293) | outcome (HaCat [1]) | max response (KB-3-1) 2.68% | outcome (NIH3T3) | outcome (HACAT [2]) | Potency (HEK293T)

O=C(/C=C/c1c(C(=O)O)[nH]c2cc(Cl)cc(Cl)c12)Nc1ccccc1
inactive: max response (CRL-7250) -11.7% | outcome (HEK293) | outcome (HaCat [1]) | outcome (KB-3-1) | outcome (NIH3T3) | outcome (HACAT [2]) | Potency (HEK293T)

COC(=O)C1=C[C@@H](O)[C@@H](O)[C@H](O[C@@H]2O[C@H](COC(=O)/C=C/c3ccccc3)[C@@H](O)[C@H](O)[C@H]2O)C1
inactive: outcome (CRL-7250) | outcome (HEK293) | outcome (HaCat [1]) | max response (KB-3-1) 3.55% | outcome (NIH3T3) | outcome (HACAT [2]) inactive [at 17.4 µM] | Potency (HEK293T)

CC(C)(O)C1=CCC23COC(C2)C(O)(C(=O)O)CCC13 (stereo not drawn)
inactive: outcome (CRL-7250) | outcome (HEK293) | outcome (HaCat [1]) | max response (KB-3-1) 2.8% | outcome (NIH3T3) | outcome (HACAT [2]) | Potency (HEK293T)

CNC(=O)O[C@H]1COc2ccc(N3CCN(C4COC4)CC3)cc2[C@@H]1NC(=O)c1ccc(F)cc1
inactive: max response (CRL-7250) -2.36% | outcome (HEK293) | outcome (HaCat [1]) | outcome (KB-3-1) | outcome (NIH3T3) | outcome (HACAT [2]) | Potency (HEK293T)

COc1cc(/C=C/C(=O)OC[C@H]2O[C@H](O[C@]3(CO)O[C@H](CO)[C@@H](O)[C@@H]3O)[C@H](O)[C@@H](O)[C@@H]2O)cc(OC)c1O
inactive: max response (CRL-7250) 0.115% | outcome (HEK293) | outcome (HaCat [1]) | max response (KB-3-1) -1.09% | max response (NIH3T3) -20.7% | outcome (HACAT [2]) inactive [at 17.4 µM] | Potency (HEK293T)

CCc1c(CC(N)=O)c2cc(OCCCP(=O)(O)O)ccc2n1Cc1ccccc1
inactive: max response (CRL-7250) -8.49% | outcome (HEK293) | outcome (HaCat [1]) | outcome (KB-3-1) | max response (NIH3T3) -4.64% | outcome (HACAT [2]) | Potency (HEK293T)

COc1cc(/C=C/CO)ccc1O[C@@H]1O[C@H](CO)[C@@H](O)[C@H](O)[C@H]1O
inactive: max response (CRL-7250) -3.79% | outcome (HEK293) | outcome (HaCat [1]) | max response (KB-3-1) 9.42% | outcome (NIH3T3) | outcome (HACAT [2]) | Potency (HEK293T)

CCCOc1ccn2c(C(C)=O)cc(-c3ccccc3S(C)(=O)=O)c2c1
inactive: outcome (CRL-7250) | outcome (HEK293) | outcome (HaCat [1]) | max response (KB-3-1) 3.55% | max response (NIH3T3) -3.04% | outcome (HACAT [2]) | Potency (HEK293T)

CC(C)C1=CCC(C)(O)C(OC2OC(CO)C(O)C(O)C2O)C1 (stereo not drawn)
inactive: max response (CRL-7250) -1.73% | outcome (HEK293) | outcome (HaCat [1]) | outcome (KB-3-1) | outcome (NIH3T3) | outcome (HACAT [2]) | Potency (HEK293T)
